Bioassay records (PubChem BioAssay)
Rows were chosen to be rich in hits. Some 1.5% of all compounds tested hit in one or more screens of this group.
IDE cell activ: human IDE activators in live cells, primary screen, fluorescence polarization, HEK cells, FAbeta-B substrate; Insulin-degrading enzyme (Homo sapiens), P14735; FAbeta-B cleavage; 0% vehicle, 100% cell-free pure enzyme wells; activation, % at 5.96 µM; actives 0.073% (n = 340,000);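 active = activation above the mean of all tested compounds plus 3 SD, set per screening campaign, cut at about 17% in these data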
Target sequence (P14735 whole entry, looked up): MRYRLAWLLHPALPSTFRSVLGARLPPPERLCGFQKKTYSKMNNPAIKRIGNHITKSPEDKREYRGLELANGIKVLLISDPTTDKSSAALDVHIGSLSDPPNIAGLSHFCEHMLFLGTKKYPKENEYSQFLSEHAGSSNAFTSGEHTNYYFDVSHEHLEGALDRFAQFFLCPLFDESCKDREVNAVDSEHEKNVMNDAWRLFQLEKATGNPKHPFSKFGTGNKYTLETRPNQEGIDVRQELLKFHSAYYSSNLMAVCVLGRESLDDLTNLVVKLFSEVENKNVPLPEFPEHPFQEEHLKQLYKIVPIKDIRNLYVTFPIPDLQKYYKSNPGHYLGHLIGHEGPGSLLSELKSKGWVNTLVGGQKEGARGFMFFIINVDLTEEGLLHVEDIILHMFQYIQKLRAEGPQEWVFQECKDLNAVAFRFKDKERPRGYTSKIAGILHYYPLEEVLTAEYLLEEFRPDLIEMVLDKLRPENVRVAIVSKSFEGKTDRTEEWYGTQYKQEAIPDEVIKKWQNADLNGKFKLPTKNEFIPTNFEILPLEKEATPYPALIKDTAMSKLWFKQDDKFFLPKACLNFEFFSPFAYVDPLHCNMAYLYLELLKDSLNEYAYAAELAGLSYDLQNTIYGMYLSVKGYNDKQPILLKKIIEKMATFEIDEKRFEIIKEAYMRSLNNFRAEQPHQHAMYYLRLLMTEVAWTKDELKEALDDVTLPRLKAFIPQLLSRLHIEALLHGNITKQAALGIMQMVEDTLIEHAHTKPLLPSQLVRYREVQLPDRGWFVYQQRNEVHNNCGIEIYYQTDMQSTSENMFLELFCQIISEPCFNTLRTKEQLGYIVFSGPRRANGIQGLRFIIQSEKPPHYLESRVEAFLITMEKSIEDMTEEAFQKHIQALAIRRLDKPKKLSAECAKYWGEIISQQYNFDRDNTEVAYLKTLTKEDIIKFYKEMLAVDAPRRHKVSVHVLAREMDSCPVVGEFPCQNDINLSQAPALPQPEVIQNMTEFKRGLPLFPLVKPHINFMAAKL
Cardiac RTF inh: cardiac RTF calcium sensitivity inhibitors, primary screen, biochemical, IANBD-TnC fluorescence, EC70 calcium. Troponin I, cardiac muscle (Homo sapiens) + Troponin T, cardiac muscle (Homo sapiens) + …. IANBD-labeled cardiac RTF, Ca2+ fluorescence. inhibition, % at 7.15 µM. actives 0.12% (n = 340,000). AID 493244, 2011;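 active = inhibition above the mean inhibition of all tested compounds plus 3 SD, cut at about 17% in these data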;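 also: assay run at fixed EC70 calcium of 1.6 mM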
RTF Ca sens act: cardiac RTF calcium sensitivity activators, primary screen, biochemical, IANBD-TnC fluorescence, EC20 calcium; Troponin I, cardiac muscle (Homo sapiens) + Troponin T, cardiac muscle (Homo sapiens) + …; IANBD-labeled TnC RTF fluorescence at EC20 calcium; 0% EC20 calcium, 100% full calcium; activation, % at 7.2 µM; actives 0.24% (n = 340,000);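 active = activation above the mean over all tested compounds plus 3 SD, cut at about 30% in these data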;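 also: rise in fluorescence read as greater calcium sensitivity of cardiac thin filaments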
CRFBP-R2 agonist: agonists of CRF-BP/CRF-R2 complex, primary screen, cell-based, HEK293, calcium dye fluorescence, uHTS. CRF-binding protein / CRF receptor 2 complex (human). calcium dye fluorescence (FLIPR); percent of saturating CRF peptide response. activation, % at 13.2 µM. actives 0.46% (n = 350,000);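 active = activation of at least 50%, plus an integration ratio under a set limit after plate pattern correction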
CRFBP-R2 block: antagonists of CRF-BP/CRF-R2 complex, primary screen, cell-based, HEK293, calcium dye fluorescence, uHTS. CRF-induced calcium fluorescence. inhibition, % at 11.8 µM. actives 0.59% (n = 350,000);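 active = inhibition of the ligand-induced calcium signal above about 50% at the single tested concentration, limit read from the data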
IDE cell inh: human IDE inhibitors in live cells, primary screen, fluorescence polarization, HEK cells, FAbetaB substrate. actives 0.41% (n = 320,000). Insulin-degrading enzyme (Homo sapiens), P14735. FAbetaB cleavage. AID 434962, 2010. inhibition, % at 5.59 µM;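 active = percent inhibition above the average of all tested compounds plus 3 SD, set per screening campaign, cut at about 16% in these data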;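 also: IDE supplied by intact live HEK cells; FP after avidin binding of uncleaved biotin substrate so inhibition keeps polarization high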
Numbers stand for hits; 0 = inactive; - = not tested or not shown; + = active, no number.

SMILES | IDE cell activ | Cardiac RTF inh | RTF Ca sens act | CRFBP-R2 agonist | CRFBP-R2 block | IDE cell inh
CC#CCCCC(=O)Nc1ccccc1C(=O)O | 0 | 0 | 0 | 0 | 63.2 | 0
Cc1ccc(S(=O)(=O)N2c3ccccc3OCC2c2ccccc2)cc1 (stereo unspecified) | 0 | 0 | 0 | 0 | 50.1 | 0
COc1ccc(CCNC(=O)c2ccc(Cl)c(S(=O)(=O)N3CCCCCC3)c2)cc1 | 0 | 0 | 0 | 0 | 0 | 0
O=c1c2ccccc2oc2cc(OCc3ccc(F)cc3)cc(O)c12 | 0 | 0 | 0 | 0 | 0 | -
CCN(CC(=O)NC1CCS(=O)(=O)C1)S(=O)(=O)c1ccc(Cl)c(C(F)(F)F)c1 (stereo unspecified) | 0 | 0 | 0 | 0 | 0 | -
O=C(c1ccc([N+](=O)[O-])cc1)N(Cc1ccc(Cl)cc1Cl)N1C(=O)CCCC1=O | 0 | 0 | 0 | 53.0 | 0 | 0
COc1ccc([C@H]2CC(=O)C=C(c3cccc4c3Oc3ccccc3S4)C2)cc1 | 0 | 0 | 0 | 0 | 0 | 0
Cc1ccc(NC(=O)CN2CCN(S(=O)(=O)c3cccs3)CC2)cc1S(=O)(=O)N(C)C | 0 | 0 | 0 | 0 | 0 | 0
Nc1ccc(S(N)(=O)=O)cc1 | 0 | 0 | 0 | 0 | 0 | 0
C#CCOCCOCCOCCNc1nc(N2CCN(C(=O)Cn3cc(CCO)nn3)CC2)nc(N2CCN(C(=O)[C@H](CCCCN)n3cc(CC(C)O)nn3)CC2)n1 (stereo partly specified) | 0 | 0 | 0 | 0 | 53 | -
Clc1ccc(-c2nnc3sc(-c4ccc(Br)o4)nn23)cc1 | 0 | 0 | 0 | 52.5 | 0 | 0
C#CCOCCOCCOCCNc1nc(N2CCN(C(=O)CCCCCCCCCCNC(=O)[C@H](CO)n3cc(CCCSC)nn3)CC2)nc(N2CCN(C(=O)CCCCCCCCCCNC(=O)[C@H](CCCCN)n3cc(CCO)nn3)CC2)n1 | 22 | 0 | 0 | 0 | 0 | 0
CCC(C)Sc1nnc(NS(=O)(=O)Cc2ccccc2)s1 (stereo unspecified) | 0 | 0 | 0 | 0 | 0 | 0
O=C(C1CC(=O)N(c2ccc(F)c(Cl)c2)C1)N1CCOCC1 (stereo unspecified) | - | - | - | 0 | 0 | -
Cc1ccc2cccc(S(=O)(=O)N3CCCc4ccccc43)c2n1 | 0 | 0 | 0 | 87.5 | 0 | 0
COC(=O)C1=C(C)NC(C)=C(C(=O)OC)C1/C=C/c1ccccc1 | 0 | 0 | 0 | 0 | 53 | 0
O=C(NN=Cc1cccc2ccccc12)C1CC1 | 0 | 0 | 0 | 0 | 0 | -
CC(=O)Nc1ccc(NC2=C(Cl)C(=O)c3ccccc3C2=O)cc1 | - | - | - | 0 | + | -
Cc1nc2ccccc2c(C)c1CC(=O)OC(C)C(=O)NC1(C#N)CCCCC1 (stereo unspecified) | 0 | 0 | 0 | 0 | 0 | 0
O=C(Cc1cccs1)N1CCN(S(=O)(=O)c2cc(Cl)ccc2Cl)CC1 | 0 | 0 | 51 | 0 | 0 | 0
Cc1cc(C)n2nc(C(=O)OCC(=O)N(C)CC(=O)Nc3ccccc3Cl)nc2n1 | 0 | 0 | 0 | 0 | 0 | 0
COc1ccc(NC(=O)NS(=O)(=O)c2ccc(C)cc2)cn1 | 30 | 0 | 348 | 0 | 0 | -
Cc1cc(C)n(CCNC(=O)c2cc(COc3ccc(F)cc3Cl)on2)n1 | 0 | 0 | 0 | 0 | 0 | 0
COCCNc1nc2c(S(=O)(=O)c3cc(C)ccc3C)nnn2c2ccccc12 | 0 | 0 | 0 | 0 | 50.3 | 0
COc1cc(/C=C2\N=C(c3ccccc3)OC2=O)ccc1OC(C)=O | 0 | 0 | 0 | 0 | 0 | 0
SMILES | IDE cell activ | Cardiac RTF inh | RTF Ca sens act | CRFBP-R2 agonist | CRFBP-R2 block | IDE cell inh
COc1cc(/C=C2\C(=N)N3N=C(S(C)(=O)=O)SC3=NC2=O)cc(OC)c1OCCOc1ccc(C)cc1 | 0 | 0 | 0 | 0 | 0 | 0
CCN(CC(=O)Nc1c(F)cccc1F)C(=O)c1ccc2c(=O)n3c(nc2c1)CCC3 | 0 | 0 | 0 | 0 | 103.7 | -
Cc1c(C(=O)O)sc(S(=O)(=O)N2CCN(C(=O)CC(C)c3ccccc3)CC2)c1C(=O)O (stereo unspecified) | 0 | 0 | 0 | 0 | 0 | -
CC(=O)Oc1cccc(N2C(=O)c3ccc(C(=O)Nc4c[nH]c(=O)[nH]c4=O)cc3C2=O)c1 | 0 | 0 | 0 | 0 | 0 | 0
CCS(=O)(=O)C1=NN2C(=N)/C(=C\c3ccc(OCCOc4cccc(OC)c4)c(OC)c3)C(=O)N=C2S1 | 0 | 0 | 0 | 0 | 53 | 0
O=C(Nc1ccc(-c2nc3ccc(NC(=O)c4cccs4)cc3[nH]2)cc1)c1cccs1 | 0 | 0 | 0 | 0 | 0 | 0
CC(C)(C)NC(=O)C(=O)NNC(=O)COc1ccc(Br)cc1 | 0 | 0 | 0 | 0 | 0 | 0
C=CCNc1nc(C(=O)OCC(=O)c2ccc(Cl)cc2)cs1 | 0 | 0 | 0 | 0 | 0 | 0
Cc1ccccc1NC(=O)c1sc2nc(N3CCOCC3)c3c(c2c1N)CCCC3 | 0 | 0 | 0 | 0 | 0 | 0
COC(=O)N/N=C(\C)c1cccs1 | 0 | 0 | 0 | 0 | 112.4 | 0
Oc1ccc(C[C@H]2CNCCN2CC2(c3ccccc3)CC2)cc1 | 0 | 0 | 0 | 0 | 0 | 0
CCN(c1ccccc1)S(=O)(=O)c1cc(NC(=O)CSc2n[nH]c(=O)[nH]c2=O)ccc1Cl | 0 | 0 | 0 | 0 | 111 | 0
CC1=CC(=C(C#N)c2nc3ccccc3s2)C=C(C)N1CC1CCCO1 (stereo unspecified) | 0 | 0 | 0 | 63.8 | 0 | 0
Cn1c2c(c(=O)n(C)c1=O)C(C(F)(F)F)(C(F)(F)F)N=C(c1ccc(Cl)cc1)N2 | 0 | 0 | 0 | 83 | 0 | 0
CCCCC1(C)OC(=O)C(=Cc2ccc(N(CC)CC)cc2)C(=O)O1 (stereo unspecified) | 0 | 0 | 0 | 59.4 | 0 | 0
O=C(Cn1cnc2scc(-c3cccc([N+](=O)[O-])c3)c2c1=O)NCc1ccco1 | 0 | 0 | 0 | 0 | 0 | 0
COc1ccc(CNC(=O)CN(Cc2ccccc2)C(=O)c2csnn2)cc1 | 0 | 0 | 0 | 0 | 0 | 0
COc1ccc(N/C(N)=N/c2nc(C)cc(C)n2)cc1 | - | - | - | 70.1 | 0 | -
COc1ccc(S(=O)(=O)N(C)CC(=O)NCCc2ccccc2)cc1OC | 0 | 0 | 0 | 0 | 0 | 0
Cc1cccc(-c2nnc(NC(=O)c3ccc(Cl)cc3)o2)c1 | 0 | 0 | 0 | 108.5 | 0 | 0
CC(NC(=O)COC(=O)c1ccc2c(=O)n3c(nc2c1)CCCCC3)c1ccccc1 (stereo unspecified) | 0 | 0 | 0 | 0 | 62.6 | 0
CNC(=O)c1sc(N2N=C3/C(=C/c4ccccc4)CCCC3C2c2ccccc2)nc1C (stereo unspecified) | 0 | 0 | 0 | 64 | 0 | 0
O=C(NCC1CCCO1)c1ccc(CSCc2cccc(F)c2)o1 (stereo unspecified) | 0 | 0 | 0 | 0 | 0 | 0
